# PubChem BioAssay (EPA / NIEHS)
# Inconclusive results are not listed. Activity calls are given as the source filed them. Rule for the calls, unless noted: active = hit-call score of the fitted dose curve at least 0.9, where 1 is the maximum; inactive = score below 0.9.
# Tests used:
# [1] = BSK_LPS_SRB: Viability Assessment in the BioMAP Diversity Plus: LPS Assay (AID 2283079); settings: primary human HUVEC with PBMC;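 note: total protein by sulforhodamine B absorbance as a cytotoxicity measure; measured one day after compound addition; fitted in both directions against DMSO so loss or gain of signal counts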
# Summary of the method: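 Readout is SRB absorbance at 560 nm (0.1% stain, TCA-fixed parallel cultures) as a total-protein cytotoxicity measure. Cells: primary human umbilical vein endothelium plus peripheral blood mononuclear cells, 24 h after chemical exposure; DMSO served as baseline.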
# [2] = read-out: Interleukin-1 alpha (IL1a), IL1A (gene 3552); assay: BSK_LPS_IL1a: BioMAP Diversity Plus: LPS Assay for Interleukin-1 alpha (IL1a) Biomarker Activity (AID 2283080); settings: primary human HUVEC with PBMC; actives raise or lower the signal
# Summary of the method: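 ELISA read-out of IL-1 alpha from a human primary vascular co-culture (endothelium plus PBMC) under LPS, sampled 24 hours post-dosing. Activity was fitted in both directions relative to DMSO controls.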
# [3] = read-out: Monocyte Chemoattractant Protein-1 (MCP1), CCL2 (gene 6347); assay: BSK_LPS_MCP1: BioMAP Diversity Plus: LPS Assay for Monocyte Chemoattractant Protein-1 (MCP1) Biomarker Activity (AID 2283081); settings: primary human HUVEC with PBMC; actives raise or lower the signal;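 for AC50: secreted MCP-1 protein quantified by ELISA in culture supernatant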
# Summary of the method: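 Human endothelial–PBMC co-cultures were dosed with chemical, then LPS-driven MCP-1 levels were quantified by ELISA at 24 h. Activity in either direction was fitted versus DMSO negative control.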
# [4] = BSK_LPS_PGE2: BioMAP Diversity Plus: LPS Assay for Prostaglandin E2 (PGE2) Biomarker Activity (AID 2283082); settings: primary human HUVEC with PBMC; actives raise or lower the signal;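 for AC50: secreted prostaglandin E2 measured by ELISA in LPS-stimulated co-culture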
# Summary of the method: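 HUVEC plus PBMC co-culture stimulated with LPS; secreted PGE2 quantified by ELISA 24 h after chemical dosing. Activity fitted bidirectionally against DMSO as negative control and baseline; parallel SRB total-protein staining served as cytotoxicity check.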
# [5] = read-out: Tissue Factor, F3 (gene 2152); assay: BSK_LPS_TissueFactor: BioMAP Diversity Plus: LPS Assay for Tissue Factor Biomarker Activity (AID 2283084); settings: primary human HUVEC with PBMC; actives raise or lower the signal
# Summary of the method: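 ELISA signal for cell-surface Tissue Factor (CD142) was read 24 h after compound dosing of an LPS-stimulated human endothelial–PBMC primary co-culture. Gain or loss of signal was scored relative to DMSO.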
# [6] = read-out: Tumor necrosis factor (Homo sapiens) (UniProt P01375); assay: BSK_LPS_TNFa: BioMAP Diversity Plus: LPS Assay for Tumour Necrosis Factor alpha (TNFa) Biomarker Activity (AID 2283085); settings: primary human HUVEC with PBMC; actives raise or lower the signal
# Summary of the method: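 Human umbilical vein endothelial cells co-cultured with PBMC were exposed to test chemical and TNFa measured by ELISA 24 h after dosing. Bidirectional curve fitting was done relative to DMSO as negative control and baseline.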
# [7] = read-out: Vascular cell adhesion molecule 1 (VCAM1), VCAM1 (gene 7412); assay: BSK_LPS_VCAM1: BioMAP Diversity Plus: LPS Assay for Vascular cell adhesion molecule 1 (VCAM1) Biomarker Activity (AID 2283086); settings: primary human HUVEC with PBMC; actives raise or lower the signal
# Summary of the method: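 Human umbilical vein endothelial cells co-cultured with peripheral blood mononuclear cells under LPS stimulation were exposed to test chemical for 24 h. VCAM-1 levels were then measured by ELISA, with bidirectional curve fitting relative to DMSO as negative control and baseline.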
# [8] = read-out: CD38, CD38 (gene 952); assay: BSK_SAg_CD38: BioMAP Diversity Plus: SAg Assay for CD38 Biomarker Activity (AID 2283087); settings: primary human HUVEC with PBMC; actives raise or lower the signal
# Summary of the method: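 Fluorescence ELISA of cell-surface CD38 served as the read-out, with either increase or decrease fitted against DMSO controls. Cells were a human umbilical vein endothelium plus PBMC co-culture under SEB/TSST-1 stimulation, measured 24 h after dosing.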
# [9] = read-out: CD40, CD40 (gene 958); assay: BSK_SAg_CD40: BioMAP Diversity Plus: SAg Assay for CD40 Biomarker Activity (AID 2283088); settings: primary human HUVEC with PBMC; actives raise or lower the signal
# Summary of the method: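 Compounds were dosed onto a human primary endothelial–PBMC co-culture, and after 24 h CD40 was quantified by ELISA using a fluorescence signal. Activity in either direction was fitted relative to DMSO.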
# [10] = read-out: CD69, CD69 (gene 969); assay: BSK_SAg_CD69: BioMAP Diversity Plus: SAg Assay for CD69 Biomarker Activity (AID 2283089); settings: primary human HUVEC with PBMC; actives raise or lower the signal;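 for AC50: cell surface CD69 protein quantified by ELISA with fluorescence detection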
# Summary of the method: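 Values derive from bidirectional fitting relative to DMSO vehicle. Cells: umbilical vein endothelium plus peripheral blood mononuclear cells, treated 24 h before fluorescent ELISA for CD69.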
# [11] = read-out: Monocyte Chemoattractant Protein-1 (MCP1), CCL2 (gene 6347); assay: BSK_SAg_MCP1: BioMAP Diversity Plus: SAg Assay for Monocyte Chemoattractant Protein-1 (MCP1) Biomarker Activity (AID 2283090); settings: primary human HUVEC with PBMC; actives raise or lower the signal
# Summary of the method: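 MCP-1 levels in the endothelial–PBMC SAg co-culture were quantified by ELISA at 24 h post-dosing; both increases and decreases versus DMSO scored. Cytotoxicity monitored by SRB total protein in parallel cultures.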
# [12] = read-out: E-selectin (Homo sapiens) (UniProt P16581); assay: BSK_SAg_Eselectin: BioMAP Diversity Plus: SAg Assay for Eselectin Biomarker Activity (AID 2283091); settings: primary human HUVEC with PBMC; actives raise or lower the signal
# Summary of the method: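 Co-culture: HUVEC + PBMC. Dose compound; 24 h. ELISA for E-selectin. Bidirectional fit vs DMSO.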
# [13] = read-out: Monokine induced gamma interferon (MIG), CXCL9 (gene 4283); assay: BSK_SAg_MIG: BioMAP Diversity Plus: SAg Assay for Monokine induced gamma interferon (MIG) Biomarker Activity (AID 2283092); settings: primary human HUVEC with PBMC; actives raise or lower the signal
# Summary of the method: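 Values reflect bidirectional fitting of ELISA-measured MIG against DMSO vehicle, taken 24 h after dosing of a co-culture of human umbilical vein endothelial cells and peripheral blood mononuclear cells.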
# [14] = BSK_SAg_PBMCCytotoxicity: PBMC Cytotoxicity Assessment in the BioMAP Diversity Plus: SAg Assay (AID 2283093); settings: primary human HUVEC with PBMC;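 note: PBMC viability measured as Alamar Blue reduction fluorescence at 546/580 nm; fitted both ways against DMSO so a hit may be loss or gain of signal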;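 for AC50: PBMC superantigen activated with SEB plus TSST-1 one hour after compound addition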
# Summary of the method: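 Compound added to 75,000 PBMC/well for 1 h; SEB and TSST-1 then added at 20 ng/mL final each; 90 h incubation; Alamar Blue 6 h; read 546/580 nm ex/em. Activity fitted bidirectionally relative to DMSO baseline.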
# [15] = read-out: Interleukin-8 (IL8), CXCL8 (gene 3576); assay: BSK_SAg_IL8: BioMAP Diversity Plus: SAg Assay for Interleukin-8 (IL8) Biomarker Activity (AID 2283094); settings: primary human HUVEC with PBMC; actives raise or lower the signal
# Summary of the method: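 Human umbilical vein endothelial cells co-cultured with peripheral blood mononuclear cells; IL-8 measured by ELISA 24 h after chemical dosing. Bidirectional concentration-response fitting used DMSO as negative control and activity baseline.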
# [16] = BSK_SAg_Proliferation: Cell Proliferation Assessment in the BioMAP Diversity Plus: SAg Assay (AID 2283095); settings: primary human HUVEC with PBMC;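 note: relative cell number as total protein by SRB absorbance in sub-confluent culture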
# Summary of the method: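 Human umbilical vein endothelial cells co-cultured with peripheral blood mononuclear cells; total protein measured by sulforhodamine B staining (0.1% SRB after 10% TCA fixation), absorbance at 560 nm, at 96 h. Bidirectional fit against DMSO baseline.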
# [17] = biological target: human CYP2C9, CYP2C9 (gene 1559) (UniProt P11712); assay: NVS_ADME_hCYP2C9: NovaScreen (NVS) CYP450-related Enzyme Activity (ADME) Assay for human CYP2C9 (AID 2283108; active = hit-call score of the fitted dose curve at least 0.9, where 1 is the maximum)
# Summary of the method: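 Fluorescence readout of CYP2C9 activity (SF9-expressed human enzyme) at 0.75 h. The primary screen used 10 uM in duplicate, with concentration-response follow-up for actives; acetonitrile was the negative control.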
# [18] = biological target: Cytochrome P450 2C19 (Homo sapiens) (UniProt P33261); assay: NVS_ADME_hCYP2C19: NovaScreen (NVS) CYP450-related Enzyme Activity (ADME) Assay for human CYP2C19 (AID 2283113; active = hit-call score of the fitted dose curve at least 0.9, where 1 is the maximum;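 note: potency for inhibition seen as loss of fluorescent signal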)
# Summary of the method: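 Fluorescence intensity was measured 1 hour after chemicals were added to insect-cell-derived recombinant CYP2C19 with fluorogenic substrate. Decreased signal versus acetonitrile control was taken as reduced enzyme activity; initial testing used 10 uM in duplicate.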
# [19] = biological target: human CYP2D6, CYP2D6 (gene 1565) (UniProt P10635); assay: NVS_ADME_hCYP2D6: NovaScreen (NVS) CYP450-related Enzyme Activity (ADME) Assay for human CYP2D6 (AID 2283107; active = hit-call score of the fitted dose curve at least 0.9, where 1 is the maximum)
# Summary of the method: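 Insect-cell recombinant enzyme + fluorogenic substrate, cell-free; 1 h incubation; fluorescence intensity readout. Acetonitrile = neg. ctrl/baseline. Single-point 10 uM, duplicate; follow-up concentration series.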
# Chain of E-selectin (Homo sapiens) (P16581 whole entry, looked up): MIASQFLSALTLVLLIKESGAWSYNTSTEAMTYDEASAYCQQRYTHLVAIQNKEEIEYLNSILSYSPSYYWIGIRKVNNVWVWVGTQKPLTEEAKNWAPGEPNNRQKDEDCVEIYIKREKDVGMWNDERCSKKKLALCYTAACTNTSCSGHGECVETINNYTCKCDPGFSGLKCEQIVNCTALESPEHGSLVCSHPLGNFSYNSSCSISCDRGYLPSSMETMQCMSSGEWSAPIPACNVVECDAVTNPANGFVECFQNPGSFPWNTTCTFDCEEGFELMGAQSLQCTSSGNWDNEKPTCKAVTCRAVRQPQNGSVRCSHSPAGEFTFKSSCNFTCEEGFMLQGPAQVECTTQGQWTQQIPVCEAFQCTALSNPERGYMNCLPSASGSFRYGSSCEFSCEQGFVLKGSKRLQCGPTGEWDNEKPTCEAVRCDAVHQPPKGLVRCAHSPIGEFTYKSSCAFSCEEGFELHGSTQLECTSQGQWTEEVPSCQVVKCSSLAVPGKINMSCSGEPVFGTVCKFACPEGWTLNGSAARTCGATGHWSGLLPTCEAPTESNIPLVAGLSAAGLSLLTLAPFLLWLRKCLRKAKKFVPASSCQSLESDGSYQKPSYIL
# Chain of Tumor necrosis factor (Homo sapiens) (P01375 whole entry, looked up): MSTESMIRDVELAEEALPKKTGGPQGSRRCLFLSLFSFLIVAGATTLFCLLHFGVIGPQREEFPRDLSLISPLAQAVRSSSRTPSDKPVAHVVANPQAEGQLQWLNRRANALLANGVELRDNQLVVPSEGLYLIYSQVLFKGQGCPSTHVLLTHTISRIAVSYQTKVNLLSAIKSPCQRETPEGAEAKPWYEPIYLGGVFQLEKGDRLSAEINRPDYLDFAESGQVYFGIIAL
# Chain of human CYP2D6, CYP2D6 (gene 1565) (P10635 whole entry, looked up): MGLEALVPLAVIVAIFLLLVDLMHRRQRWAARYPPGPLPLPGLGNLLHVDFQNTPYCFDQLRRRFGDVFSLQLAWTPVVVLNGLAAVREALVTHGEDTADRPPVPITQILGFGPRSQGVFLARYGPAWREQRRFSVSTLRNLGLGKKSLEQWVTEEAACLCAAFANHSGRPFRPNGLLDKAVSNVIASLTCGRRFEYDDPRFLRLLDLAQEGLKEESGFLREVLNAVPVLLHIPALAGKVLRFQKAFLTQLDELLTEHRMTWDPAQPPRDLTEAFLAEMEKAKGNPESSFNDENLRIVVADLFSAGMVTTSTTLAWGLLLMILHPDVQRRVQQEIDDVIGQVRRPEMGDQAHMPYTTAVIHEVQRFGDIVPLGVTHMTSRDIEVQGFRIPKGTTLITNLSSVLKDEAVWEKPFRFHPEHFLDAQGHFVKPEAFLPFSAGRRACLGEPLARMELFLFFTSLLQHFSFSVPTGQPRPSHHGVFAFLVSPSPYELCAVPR
# Chain of human CYP2C9, CYP2C9 (gene 1559) (P11712 whole entry, looked up): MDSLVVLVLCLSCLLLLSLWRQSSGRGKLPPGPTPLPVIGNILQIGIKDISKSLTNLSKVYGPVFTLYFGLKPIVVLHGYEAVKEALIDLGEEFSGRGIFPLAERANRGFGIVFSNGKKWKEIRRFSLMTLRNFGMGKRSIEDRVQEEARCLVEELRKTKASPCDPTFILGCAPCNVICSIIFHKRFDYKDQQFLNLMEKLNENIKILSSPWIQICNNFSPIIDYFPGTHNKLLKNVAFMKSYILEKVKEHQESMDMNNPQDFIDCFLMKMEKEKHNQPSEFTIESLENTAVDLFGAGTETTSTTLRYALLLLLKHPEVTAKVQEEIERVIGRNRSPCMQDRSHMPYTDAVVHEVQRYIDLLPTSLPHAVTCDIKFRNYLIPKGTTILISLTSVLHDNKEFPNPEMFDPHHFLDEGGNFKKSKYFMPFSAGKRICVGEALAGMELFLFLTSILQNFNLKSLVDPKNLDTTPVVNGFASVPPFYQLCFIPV
smiles,measurement,setting,value
C/C=C\C/C=C/CCCCCCCCOC(C)=O,outcome,[1],inactive
same,AC50,[2],35.1 µM (active)
same,AC50,[3],30.5 µM (active)
same,AC50,[4],35.5 µM (active)
same,AC50,[5],30.4 µM (active)
same,AC50,[6],32.4 µM (active)
same,AC50,[7],26.2 µM (active)
same,AC50,[8],32.1 µM (active)
same,AC50,[9],20 µM (active)
same,AC50,[10],20 µM (active)
same,outcome,[11],inactive
same,AC50,[12],29.5 µM (active)
same,outcome,[13],inactive
same,AC50,[14],24.3 µM (active)
same,outcome,[15],inactive
same,AC50,[16],26.7 µM (active)
same,AC50,[17],3.9 µM (active)
same,AC50,[18],0.065 µM (active)
CCCCC(CC)COC(=O)c1ccccc1O (stereo not given),outcome,[1],inactive
same,outcome,[2],inactive
same,outcome,[3],inactive
same,outcome,[4],inactive
same,outcome,[5],inactive
same,outcome,[6],inactive
same,AC50,[7],10 µM (active)
same,outcome,[8],inactive
same,outcome,[9],inactive
same,outcome,[10],inactive
same,outcome,[11],inactive
same,outcome,[12],inactive
same,outcome,[13],inactive
same,AC50,[14],18.4 µM (active)
same,outcome,[15],inactive
same,AC50,[16],17.8 µM (active)
c1ccc2c(c1)ccc1ncccc12,AC50,[1],20 µM (active)
same,AC50,[2],20 µM (active)
same,AC50,[3],3.97 µM (active)
same,outcome,[4],inactive
same,AC50,[5],6.01 µM (active)
same,outcome,[6],inactive
same,AC50,[7],2.69 µM (active)
same,AC50,[8],29.7 µM (active)
same,AC50,[9],20 µM (active)
same,outcome,[10],inactive
same,outcome,[11],inactive
same,outcome,[12],inactive
same,outcome,[13],inactive
same,outcome,[14],inactive
same,outcome,[15],inactive
same,outcome,[16],inactive
O=C1CCCN1CCO,outcome,[1],inactive
same,outcome,[2],inactive
same,outcome,[3],inactive
same,outcome,[4],inactive
same,outcome,[5],inactive
same,outcome,[6],inactive
same,outcome,[7],inactive
same,outcome,[8],inactive
same,outcome,[9],inactive
same,outcome,[10],inactive
same,outcome,[11],inactive
same,outcome,[12],inactive
same,outcome,[13],inactive
same,outcome,[14],inactive
same,outcome,[15],inactive
same,outcome,[16],inactive
N#[N+]c1ccc2c(S(=O)(=O)[O-])cccc2c1O,outcome,[1],inactive
same,outcome,[2],inactive
same,outcome,[3],inactive
same,outcome,[4],inactive
same,outcome,[5],inactive
same,outcome,[6],inactive
same,outcome,[7],inactive
same,outcome,[8],inactive
same,outcome,[9],inactive
same,outcome,[10],inactive
same,outcome,[11],inactive
same,outcome,[12],inactive
same,outcome,[13],inactive
same,outcome,[14],inactive
same,outcome,[15],inactive
same,outcome,[16],inactive
same,AC50,[19],3.97 µM (active)
CCCCCCCCCCCCCCCC[N+](C)(C)CC,AC50,[1],1.62 µM (active)
same,AC50,[2],1.42 µM (active)
same,AC50,[3],2.58 µM (active)
same,outcome,[4],inactive
same,AC50,[5],2.36 µM (active)
same,AC50,[6],4.58 µM (active)
same,AC50,[7],3.79 µM (active)
same,AC50,[8],9.51 µM (active)
same,AC50,[9],10.2 µM (active)
same,AC50,[10],1.78 µM (active)
same,AC50,[11],2.24 µM (active)
same,AC50,[12],2.77 µM (active)
same,AC50,[13],3.51 µM (active)
same,AC50,[14],1.94 µM (active)
same,AC50,[15],9.75 µM (active)
same,AC50,[16],0.314 µM (active)
same,AC50,[19],0.536 µM (active)
same,AC50,[18],2.31 µM (active)
C=CC=CC=CCCCCC,outcome,[1],inactive
same,outcome,[2],inactive
same,outcome,[3],inactive
same,outcome,[4],inactive
same,outcome,[5],inactive
same,outcome,[6],inactive
same,outcome,[7],inactive
same,outcome,[8],inactive
same,outcome,[9],inactive
same,outcome,[10],inactive
same,outcome,[11],inactive
same,outcome,[12],inactive
same,outcome,[13],inactive
same,outcome,[14],inactive
same,outcome,[15],inactive
same,AC50,[16],6.71 µM (active)
CCCCC/C=C\C/C=C\CCCCCCCC(=O)OC,outcome,[1],inactive
same,AC50,[2],31.8 µM (active)
same,AC50,[3],37.1 µM (active)
same,outcome,[4],inactive
same,AC50,[5],20 µM (active)
same,AC50,[6],36.1 µM (active)
same,AC50,[7],30 µM (active)
same,AC50,[8],28.4 µM (active)
same,AC50,[9],20 µM (active)
same,outcome,[11],inactive
same,AC50,[12],30.9 µM (active)
same,AC50,[13],31.4 µM (active)
same,AC50,[14],23.2 µM (active)
same,AC50,[15],27.8 µM (active)
same,AC50,[16],13.1 µM (active)
same,AC50,[18],6.47 µM (active)
COc1ccc2nc(N)sc2c1,outcome,[1],inactive
same,outcome,[2],inactive
same,outcome,[3],inactive
same,outcome,[4],inactive
same,outcome,[5],inactive
same,outcome,[6],inactive
same,outcome,[7],inactive
same,outcome,[8],inactive
same,outcome,[9],inactive
same,outcome,[10],inactive
same,outcome,[11],inactive
same,outcome,[12],inactive
same,outcome,[13],inactive
same,outcome,[14],inactive
same,outcome,[15],inactive
same,outcome,[16],inactive
same,AC50,[18],0.319 µM (active)
